{"source": "PubChem BioAssay AID492997", "about": "(Johns Hopkins Ion Channel Center, 2010)", "note": "The campaign covered roughly 4,900 compounds. About 2,000 (41%) were called active.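 How the source made its calls: active means thallium signal drop beyond 5 SD of the untreated control mean, on both duplicate plates; inactive means the rest.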 So high a share suggests a set chosen from earlier hits. Not all results are given here."}
{"test": "thallium flux in non-induced HEK293 cells, confirmation, counter-screen for KCNK9 inhibitor project, cell-based, second counter screen, non-induced KCNK9-HEK293 (AID 492997);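 on inhibition: plate controls were buffer only IC0 wells for no effect and SID17386958 at its maximal inhibitory level for full effect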", "settings": "non-induced KCNK9-HEK293, FluxOR thallium flux, at 10 µM; stronger effect = higher value"}
{"smiles": "Cc1ccc(CN2CCN(/N=C/c3ccco3)CC2)c(C)c1", "inhibition": "inactive"}
{"smiles": "CCOC(=O)[C@@H]1[C@H]2COc3ccc(Br)cc3[C@H]2N2C(=O)N(c3ccc(Cl)cc3)C(=O)[C@@]12C", "inhibition": "36% (active)"}
{"smiles": "O=C(CC(NC(=O)c1ccccc1)c1ccccc1)Nc1ccc(F)c(F)c1", "note": "(stereo not given)", "inhibition": "37% (active)"}
{"smiles": "Cc1ccc(C(=O)/C=C/c2c(C)nn(-c3ccccc3)c2Cl)cc1", "inhibition": "inactive"}
{"smiles": "O=c1cc(CN2CCN(c3cccc(Cl)c3)CC2)c2cc3c(cc2o1)CCCC3", "inhibition": "inactive"}
{"smiles": "Cc1ccc(S(=O)(=O)N2CCN(C(=O)COC(=O)c3c(C)cc(C)cc3C)CC2)c(C)c1", "inhibition": "inactive"}
{"smiles": "COc1ccc(-c2n[nH]c3c2CN(C(=O)c2ccc(F)cc2)CC3)cc1", "inhibition": "inactive"}
{"smiles": "O=C(COc1ccc(Cl)cc1Cl)N/N=C/c1ccccn1", "inhibition": "inactive"}
{"smiles": "O=S(=O)(c1ccc(F)cc1)N1CCN(Cc2ccccc2C(F)(F)F)CC1", "inhibition": "inactive"}
{"smiles": "O=C(OCC(=O)N(CCc1ccccc1)Cc1ccccc1)c1ccccc1[N+](=O)[O-]", "inhibition": "inactive"}
{"smiles": "O=C(NC(=S)Nc1ccccc1C(=O)O)c1ccc(-c2ccc(Br)cc2)o1", "inhibition": "inactive"}
{"smiles": "CCOc1ccc(C2c3[nH]c4ccccc4c3CCN2Cc2cccn2-c2ncccn2)cc1", "note": "(stereo not given)", "inhibition": "25.5% (active)"}
{"smiles": "COc1ccccc1/C=C/C=N/n1c(-c2ccc(Cl)cc2Cl)n[nH]c1=S", "inhibition": "inactive"}
{"smiles": "Cc1ccc(N2CCN(S(=O)(=O)c3ccc(F)cc3)CC2)c(C)c1", "inhibition": "inactive"}
{"smiles": "O=C(Cn1cc(C(=O)c2cccs2)c2ccccc21)NCc1cccs1", "inhibition": "29.5% (active)"}
{"smiles": "CCN(CC)C(=O)CC1(c2ccccc2OC)CCOC(C(C)C)C1", "note": "(stereo not given)", "inhibition": "38% (active)"}
{"smiles": "CCCCn1ccnc1C(=O)c1cccc(S(=O)(=O)N2c3ccccc3CC2C)c1", "note": "(stereo not given)", "inhibition": "46.5% (active)"}
{"smiles": "Cc1ncoc1C(=O)N1CCCC(C(=O)c2ccc3c4c(cccc24)CC3)C1", "note": "(stereo not given)", "inhibition": "inactive"}
{"smiles": "CCCCN(Cc1ccccc1)C(=O)C1CCN(Cc2sccc2C)CC1", "inhibition": "inactive"}
{"smiles": "O=C(NCCc1ccccc1)c1ccc2c(c1)N(Cc1ccccc1)CCS2", "inhibition": "29% (active)"}
{"smiles": "Clc1cccc(-c2nc3nc4ccccc4nc3n2Cc2ccco2)c1", "inhibition": "inactive"}
{"smiles": "COc1ccc(-c2nc(CCNC(=O)c3ccc(Br)o3)cs2)cc1", "inhibition": "inactive"}
{"smiles": "COc1cccc(C(=O)NCCSc2ccc(Br)cc2)c1", "inhibition": "inactive"}
{"smiles": "COc1cccc2sc(NNC(=O)c3nc4ccccc4s3)nc12", "inhibition": "inactive"}
{"smiles": "Cc1cccc(NC(=O)c2sc3nc4c(c(-c5ccco5)c3c2N)CCC4)c1", "inhibition": "38.5% (active)"}
{"smiles": "O=C(NCc1ccco1)c1ccc(NS(=O)(=O)c2cccc([N+](=O)[O-])c2)cc1", "inhibition": "inactive"}
{"smiles": "COc1ccc(OC)c(C(=O)c2coc3ccc(OC)cc23)c1", "inhibition": "27% (active)"}
{"smiles": "CC1=CC(C)(C)N(C(=O)CSc2nnc(-c3ccccc3)o2)c2ccc(C)cc21", "inhibition": "inactive"}
{"smiles": "CC1(C)CC(=O)CC2(C1)NCC(c1ccccc1Cl)c1c2[nH]c2ccccc12", "note": "(stereo not given)", "inhibition": "33% (active)"}
{"smiles": "O=C(CSCc1ccc(Cl)cc1)N1CCN(Cc2ccc3c(c2)OCO3)CC1", "inhibition": "inactive"}
{"smiles": "O=C(Nn1c(SCc2ccc([N+](=O)[O-])cc2)nc2ccccc2c1=O)c1ccc(F)cc1", "inhibition": "inactive"}
{"smiles": "CC1(C)CC(N2CCN(C(c3ccccc3)c3ccccc3)CC2)=CC(=[N+]2CCCCC2)C1", "inhibition": "36% (active)"}
{"smiles": "CCC/C=C(\\CCC)C(NC(=O)Cc1ccccc1)c1ccc(C(=O)OC)cc1", "note": "(stereo not given)", "inhibition": "53% (active)"}
{"smiles": "CC(C)N(C(=O)CSc1nc(COc2ccccc2)nc2ccccc12)C(C)C", "inhibition": "29.5% (active)"}
{"smiles": "CC1CCN(C(=O)c2ccc(CSc3ccc(Cl)cc3)cc2)CC1", "inhibition": "36% (active)"}
{"smiles": "Cc1ccc(OS(=O)(=O)c2ccc(-c3csc(C)n3)s2)c(C)c1", "inhibition": "inactive"}
{"smiles": "COc1ccc(C2CC(c3cccs3)=Nc3ccccc3S2)cc1OC", "note": "(stereo not given)", "inhibition": "33% (active)"}
{"smiles": "FC(F)(F)c1cc(-c2ccco2)nc(NCc2ccc(Cl)cc2)n1", "inhibition": "60.5% (active)"}
{"smiles": "COc1cccc(-c2cnc(OC(C)(C)C)nc2OC(C)(C)C)c1", "inhibition": "inactive"}
{"smiles": "CCOc1ccccc1NC(=O)C1CCCN(S(=O)(=O)c2ccccc2)C1", "note": "(stereo not given)", "inhibition": "inactive"}
{"smiles": "Cc1ccc(NC(=O)c2cc([N+](=O)[O-])ccc2Cl)c(O)c1", "inhibition": "32% (active)"}
{"smiles": "COc1cccc(OC)c1C(=O)Nc1sc2c(c1C(N)=O)CCCC2", "inhibition": "inactive"}
{"smiles": "O=C(Nc1ccc(Br)c2cccnc12)c1ccc(Cn2cc([N+](=O)[O-])cn2)o1", "inhibition": "31% (active)"}
{"smiles": "O=C(CSCc1ccc(Br)cc1)Nc1ccc(S(=O)(=O)N2CCCCCC2)cc1", "inhibition": "inactive"}
{"smiles": "C/C(=N\\NC(=S)Nc1ccc(C)cc1)c1cc2ccccc2o1", "inhibition": "inactive"}
{"smiles": "CCOC(=O)C1=C(C)Nc2sc(C(=O)c3ccc(Br)cc3)c(N)c2C1c1ccc(C(=O)OC)cc1", "note": "(stereo not given)", "inhibition": "32.5% (active)"}
{"smiles": "COc1ccc(CCNC(=O)c2ccccc2OCc2ccccc2)cc1", "inhibition": "40% (active)"}
{"smiles": "COc1cccc(-c2nn(C)c3sc(C(=O)N4CCN(c5ccccc5)CC4)cc23)c1", "inhibition": "inactive"}
{"smiles": "COc1ccc(C(=O)C2CCCN(C(=O)c3ccc(OC)o3)C2)c(C)c1", "note": "(stereo not given)", "inhibition": "inactive"}
{"smiles": "CN(C)c1ccc(C(CNC(=O)c2ccc(F)cc2)c2c[nH]c3ccccc23)cc1", "note": "(stereo not given)", "inhibition": "39% (active)"}
{"smiles": "Cc1cc2ccccn2c1C(=O)c1cccc(S(=O)(=O)N2CCOCC2)c1", "inhibition": "inactive"}
{"smiles": "Cn1nc(-c2ccccc2)c(CSc2cccc(Cl)c2)c1Cl", "inhibition": "38% (active)"}
{"smiles": "O=C(Nc1ccc(Cl)c(Cl)c1)N1CC=C(c2ccccc2)CC1", "inhibition": "inactive"}
{"smiles": "COc1cc(C(CCN2CCN(c3ccccc3)CC2)c2c(OC)cc(OC)c3ccc(=O)oc23)cc(OC)c1OC", "note": "(stereo not given)", "inhibition": "inactive"}
{"smiles": "CCOC(=O)c1cc2sccc2n1Cc1ccc(C#N)cc1", "inhibition": "53% (active)"}
{"smiles": "C[C@@]12C(=O)N(c3cccc(Br)c3)C(=O)N1[C@H](c1ccc(Cl)cc1)[C@@H]1C(=O)N(C3CCCCC3)C(=O)[C@@H]12", "inhibition": "inactive"}
{"smiles": "CCCSc1nc(NCc2ccco2)c2c3c(sc2n1)COC(C)(CC)C3", "note": "(stereo not given)", "inhibition": "38.5% (active)"}
{"smiles": "CC1CCN(C(=S)c2ccc(-c3ccc(Cl)cc3Cl)o2)CC1", "inhibition": "inactive"}
{"smiles": "CCc1nnc(NS(=O)(=O)c2ccc(NC(=S)NC(=O)/C=C/c3cccs3)cc2)s1", "inhibition": "inactive"}
{"smiles": "CCc1ccccc1NC(=O)/C(=C/c1ccccc1)c1ccccc1", "inhibition": "51.5% (active)"}
{"smiles": "O=C(Nc1ccc(S(=O)(=O)N2CCCCC2)cc1)C1CCN(C(=O)c2ccc(F)cc2)CC1", "inhibition": "inactive"}
{"smiles": "COc1ccccc1NC(=O)CSc1nc2sc(C)c(C)c2c(=O)n1Cc1ccco1", "inhibition": "38.5% (active)"}
{"smiles": "Cc1[nH][nH]c(=O)c1C(c1ccc(-c2ccc(Cl)cc2)o1)c1c(C)[nH][nH]c1=O", "inhibition": "inactive"}
{"smiles": "CCC(c1nnnn1Cc1ccco1)N(CCc1ccccc1)Cc1cc2cccc(C)c2[nH]c1=O", "note": "(stereo not given)", "inhibition": "33.5% (active)"}
{"smiles": "C=CCOc1ccc(/C=N/NC(=O)C(C)Sc2ccccn2)cc1OCC", "note": "(stereo not given)", "inhibition": "39% (active)"}
{"smiles": "CCCN1C(=O)C(Cc2nc3ccccc3c(=O)n2-c2ccccc2)c2cc(C)ccc21", "note": "(stereo not given)", "inhibition": "37.5% (active)"}
{"smiles": "c1ccc(C(c2ccccc2)N2CCN(Cc3nnnn3C3CCCCC3)CC2)cc1", "inhibition": "29% (active)"}
{"smiles": "CCC1=NN(C(=O)Cc2ccc([N+](=O)[O-])cc2)C(O)(c2ccc(Br)cc2)C1", "note": "(stereo not given)", "inhibition": "28.5% (active)"}
{"smiles": "COCCNc1cc(-c2ccccc2)nc2cc(-c3cccc(F)c3)nn12", "inhibition": "30% (active)"}
{"smiles": "CCOC(=O)c1c(NC(=O)CCCN2CCOCC2)sc2c1CC(C)(C)OC2", "inhibition": "inactive"}
{"smiles": "COc1ccc(/C=C2\\CCc3ccccc3C2=O)c(OC)c1OC", "inhibition": "inactive"}
{"smiles": "CCOC(=O)CSc1nc2c(sc(=S)n2CCc2ccccc2)c(=O)n1Cc1ccco1", "inhibition": "35.5% (active)"}
{"smiles": "Cc1cccc(C(=O)Nc2ccccc2N2CCN(c3ccc(F)cc3)CC2)c1", "inhibition": "29.5% (active)"}
{"smiles": "COc1cc(Cl)ccc1OCc1cc(C(=O)N2CC[C@@H]3CCCC[C@H]3C2)no1", "inhibition": "inactive"}
{"smiles": "COC(C(=O)Nc1ccc(S(=O)(=O)Nc2ccc(C)c(C)c2)cc1)c1ccccc1", "note": "(stereo not given)", "inhibition": "inactive"}
{"smiles": "Cc1cc(C)cc(NC(=O)CSCc2cnn(-c3ccccc3)c2-n2cccc2)c1", "inhibition": "inactive"}
{"smiles": "CC(C)CC(COCc1ccc(Cl)cc1)N1CCN(C(=O)c2ccc(C(F)(F)F)cc2)CCC1=O", "note": "(stereo not given)", "inhibition": "29.5% (active)"}
{"smiles": "COc1ccc2c(c1)C(c1cccs1)=NNC(c1cccnc1)=N2", "inhibition": "24.5% (active)"}
{"smiles": "O=C1CC(c2ccccc2)=NN1c1ccc([N+](=O)[O-])cc1", "inhibition": "inactive"}
{"smiles": "Cc1nn(CC(=O)Nc2nc3ccccc3s2)c(C)c1[N+](=O)[O-]", "inhibition": "33.5% (active)"}
{"smiles": "CCOC(=O)C(C)n1cnc2scc(-c3ccc(C)c(C)c3)c2c1=O", "note": "(stereo not given)", "inhibition": "inactive"}
{"smiles": "CCCCN(CC)C(=O)C1CCCN(S(=O)(=O)c2cccc3nsnc23)C1", "note": "(stereo not given)", "inhibition": "inactive"}
{"smiles": "CCOc1ccc(OCc2ccc(C(=O)Nc3cccc(C)n3)o2)cc1", "inhibition": "inactive"}
{"smiles": "Cc1cc2ccccn2c1C(=O)c1cccc(F)c1", "inhibition": "inactive"}
{"smiles": "O=C(N/N=C/c1ccccn1)c1cccc(NC(=O)c2ccc(Cl)cc2)c1", "inhibition": "22.5% (active)"}
{"smiles": "Cc1cccc(N(C)C(=O)CN2C(=O)COc3ccc(S(=O)(=O)N4CCCCCC4)cc32)c1", "inhibition": "inactive"}
{"smiles": "COC(=O)C1=C(Nc2ccc(C)cc2)C=C(C)C(C(=O)OC)C1c1ccc(F)cc1", "note": "(stereo not given)", "inhibition": "37.5% (active)"}
{"smiles": "Cc1ccccc1N1CCN(Cc2nc(Cc3ccccc3F)no2)CC1", "inhibition": "inactive"}
{"smiles": "COc1cc(Cl)c(C)cc1NC(=O)CSc1nnc(-c2ccco2)n1CC(C)C", "inhibition": "25.5% (active)"}
{"smiles": "O=C1/C(=C/c2ccc3c(c2)OCO3)CCC/C1=C\\c1ccc2c(c1)OCO2", "inhibition": "inactive"}
{"smiles": "CN(CCOc1ccccc1)C(=O)c1cc(COc2c(F)cccc2F)on1", "inhibition": "inactive"}
{"smiles": "COc1ccccc1N1CCN(c2ncnc3sc(C)c(-c4ccccc4)c23)CC1", "inhibition": "inactive"}
{"smiles": "CCCCOC(=O)CCCc1ccc([N+](=O)[O-])cc1[N+](=O)[O-]", "inhibition": "inactive"}
{"smiles": "CCc1cccc(C)c1N(C(=O)Cn1c(CO)nc2ccccc21)C(C)COC", "note": "(stereo not given)", "inhibition": "33% (active)"}
{"smiles": "O=C(COC(=O)/C(=C/c1cccs1)c1cccs1)NCc1ccccc1Cl", "inhibition": "31% (active)"}
{"smiles": "O=C(/C=C/NNC(=O)c1cccc(Br)c1)c1ccccc1", "inhibition": "50% (active)"}
{"smiles": "Cc1ccccc1CSc1nnc(CCCCCNC(=O)OC(C)(C)C)o1", "inhibition": "22% (active)"}
{"smiles": "COc1ccc(C(=O)C2CCCN(Cc3ccc4nonc4c3)C2)c(C)c1", "note": "(stereo not given)", "inhibition": "inactive"}
{"smiles": "CCOc1ccc(CN(Cc2ccco2)C(c2cccs2)c2nnnn2C(C)(C)C)cc1", "note": "(stereo not given)", "inhibition": "41% (active)"}
{"smiles": "COCCN(C(=S)Nc1cccc(Cl)c1C)C(C)c1ccco1", "note": "(stereo not given)", "inhibition": "inactive"}
